Records with an inconclusive call do not appear. The source made the active and inactive calls. Unless noted, calls follow the shape of the dose curve; as a rule, active = well fitted curve in the direction sought with a large enough effect in the repeat runs; inconclusive = weak or mixed curves; inactive = no such curve, though single readings can be large; an effect the other way counts as inactive or inconclusive.
Tests used:
[1] = qHTS assay to identify small molecule agonists of the sonic hedgehog signaling (Shh) pathway (AID 1259368; calls by dose curve;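 also: NIH/3T3-derived 3T3Gli1-Luc cells carrying a stable Gli1-driven firefly luciferase reporter; series mostly up to about 92 µM; nearly all actives have a fitted effect of over 15% in size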)
Summary of the method: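 3T3Gli1-Luc (NIH/3T3 clone, stable Gli1-Luc); 4 hr pre-incubation, then cpd in DMSO 24 hr, 37 C/5% CO2; luciferase reagent 30 min RT; luminescence.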

[2] = qHTS assay to identify small molecule antagonists of the sonic hedgehog signaling (Shh) pathway (AID 1259369; calls by dose curve; also: nearly all actives have a fitted effect of over 45% in size)
Summary of the method: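 3T3Gli1-Luc, conditioned-medium-stimulated, 24hr cpd, 37C/5% CO2; Gli1-driven firefly Luc luminescence after 30min RT with luciferase reagent. Cells plated 4hr before cpd.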

[3] = biological target: Estrogen receptor beta (Homo sapiens) (UniProt Q92731); test: qHTS assay to identify small molecule agonists of the estrogen receptor beta (ER-beta) signaling pathway (AID 1259377; active = well fitted activation curve with a large enough effect in the signal ratio in the repeat runs, not every such curve was filed as active; the % refers to the signal ratio)
Summary of the method: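 In HEK293T cells bearing a UAS-beta-lactamase reporter under ER-beta control, DMSO-delivered compounds were incubated for 16 hr at 37C. Activity was detected as fluorescence 2 hours after LiveBLAzer B/G FRET substrate addition.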

[4] = biological target: Estrogen receptor beta (Homo sapiens) (UniProt Q92731); test: qHTS assay to identify small molecule antagonists of the estrogen receptor beta (ER-beta) signaling pathway (AID 1259378; active = well fitted inhibition curve with a large enough effect in the signal ratio in the repeat runs, not every such curve was filed as active; the % refers to the signal ratio; also: potency is read from the fitted curve at half-maximal effect)
Summary of the method: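 ER-beta-UAS-bla HEK293T cells in 2% charcoal-stripped FBS medium treated with compound plus 1nM final 17-beta-estradiol for 16 hr at 37C. Beta-lactamase reporter read by FRET substrate fluorescence after 2 hours at room temperature.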

[5] = qHTS assay to identify small molecule agonists of the estrogen receptor beta (ER-beta) signaling pathway - cell viability counter screen (AID 1259380); also: nearly all actives have a fitted effect of over 30% in size
Summary of the method: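 HEK293T ER-beta-UAS-bla; 2% CS-FBS; 6 hr pre-plate, 16 hr cpd at 37C/5% CO2; LiveBLAzer read first, then CellTiter-Glo 30 min RT, luminescence.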

[6] = qHTS assay to identify small molecule antagonists of the estrogen receptor beta (ER-beta) signaling pathway - cell viability counter screen (AID 1259382); also: series mostly up to about 92 µM; nearly all actives have a fitted effect of over 55% in size
Summary of the method: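 Cells: ER-beta-UAS-bla HEK293T, 2,000/well, 2% CS-FBS, 6 hr settle. Cpd + E2 (1nM final), 16 hr, 37C/5% CO2. Bla FRET substrate 2 hr RT, then CellTiter-Glo 30 min RT, luminescence.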

[7] = biological target: Estrogen receptor (Homo sapiens) (UniProt P03372); test: qHTS assay to identify small molecule agonists of the estrogen receptor alpha (ER-alpha) signaling pathway in the presence of an antagonist (AID 1259383; calls by dose curve; also: top concentration of the series differs between compounds; nearly all actives have a fitted effect of over 15% in size)
Summary of the method: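 VM7Luc4E2, endog. ER-alpha + 4×ERE-luc; charcoal-stripped FBS, phenol red-free, 5 d; 24hr plating; +10.0nM ICI-182,780 (final); cpds 15 conc, 22hr, 37C/5% CO2; ONE-Glo luminescence.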

[8] = qHTS assay to identify small molecule agonists or antagonists of the thyroid stimulating hormone receptor (TSHR) signaling pathway - wild type cell line counter screen (AID 1259384; calls by dose curve)
Summary of the method: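 Wild-type Hek293 cells, 800/well, 18 h at 37C, then compound with Ro20-1724 for 30 min RT. cAMP by HTRF (cAMP-d2/anti-cAMP cryptate), 1 h RT, fluorescence read. 15 concentrations, triplicates.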

[9] = biological target: Thyrotropin receptor (Homo sapiens) (UniProt P16473); test: qHTS assay to identify small molecule antagonists of the thyroid stimulating hormone receptor (TSHR) signaling pathway (AID 1259385; calls by dose curve; also: nearly all actives have a fitted effect of over 20% in size)
Summary of the method: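 TSHR-HEK293 cells (800/well) plated 18 h, then compounds with Ro20-1724 and TSH at 1.5 ng/mL final, 30 min at room temperature. cAMP quantified by HTRF (cAMP-d2/anti-cAMP-cryptate, 1 h); 15 concentrations in triplicate.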

[10] = qHTS assay to identify small molecule agonists of the estrogen receptor alpha (ER-alpha) signaling pathway in the presence of an antagonist - cell viability counter screen (AID 1259386);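 also: series mostly up to about 92 µM; cells exposed to compounds for 22 h at 37 °C before the viability read; nearly all actives have a fitted effect of over 30% in size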
Summary of the method: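 VM7Luc4E2, stripped-serum pre-culture 5 d; 24hr plating; +ICI-182,780 10.0nM final; cpds 15 conc, 22hr, 37C/5% CO2; CellTiter-Fluor added at 21hr, fluorescence 1hr later.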

[11] = biological target: Progesterone receptor (Homo sapiens) (UniProt P06401); test: qHTS assay to identify small molecule agonists of the progesterone receptor (PR) signaling pathway (AID 1346784; calls by dose curve; also: nearly all actives have a fitted effect of over 30% in size)
Summary of the method: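 Using charcoal-stripped serum (2%) to limit endogenous steroids, PR-UAS-bla HEK 293T cells received compounds for 16 hr at 37C after 6 hr plating; beta-lactamase FRET fluorescence was recorded following 2 hr substrate loading at room temperature.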

[12] = biological target: Progesterone receptor (Homo sapiens) (UniProt P06401); test: qHTS assay to identify small molecule antagonists of the progesterone receptor (PR) signaling pathway (AID 1346795; active = well fitted inhibition curve with a large enough effect in the signal ratio in the repeat runs, not every such curve was filed as active; the % refers to the signal ratio)
Summary of the method: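 Inhibition of R5020-induced (1 nM final) beta-lactamase reporter signal in PR-UAS-bla HEK293T cells was scored by FRET fluorescence after overnight (16 hr) compound treatment.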

[13] = qHTS assay to identify small molecule antagonists of the progesterone receptor (PR) signaling pathway - cell viability counter screen (AID 1346798); also: series mostly up to about 92 µM; nearly all actives have a fitted effect of over 50% in size
Summary of the method: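 ATP content as viability readout: CellTiter-Glo luminescence, 30 min room temperature, in PR-UAS-bla HEK293T cells after 16 hr compound/R5020 treatment at 37C and 5% CO2.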

[14] = qHTS assay to identify small molecule agonists of the progesterone receptor (PR) signaling pathway - cell viability counter screen (AID 1346799; calls by dose curve; also: nearly all actives have a fitted effect of over 45% in size)
Summary of the method: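 Cytotoxicity in PR-bla HEK293T cells: 16 h compound, 37C; CellTiter-Glo added post-FRET read; luminescence after 30 min RT.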

[15] = qHTS assay to identify small molecule antagonists of the TGF-beta/Smad signaling pathway - cell viability counter screen (AID 1346824); also: nearly all actives have a fitted effect of over 50% in size
Summary of the method: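 SBE-bla HEK 293T cells, incubated overnight, then compound plus 0.25 ng/mL TGF-beta1 (stock added) for 5 hr at 37 C. Viability was read in the same wells by CellTiter-Glo luminescence after 30 min at room temperature.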

[16] = qHTS assay to identify small molecule agonists of the TGF-beta/Smad signaling pathway - cell viability counter screen (AID 1346829); also: top concentration of the series differs between compounds; nearly all actives have a fitted effect of over 45% in size
Summary of the method: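 In parallel with the Smad reporter read, viability of HEK 293T cells stably carrying SBE-bla is quantified by ATP luminescence following 5 hr compound treatment.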

[17] = qHTS assay to identify small molecule agonists of the TGF-beta/Smad signaling pathway (AID 1346859; active = well fitted activation curve with a large enough effect in the signal ratio in the repeat runs, not every such curve was filed as active; the % refers to the signal ratio; also: series mostly up to about 77 µM)
Summary of the method: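 Stable Smad binding element-beta-lactamase HEK 293T cells; 5 hr compound exposure at 37 C under 5% CO2; 2 hr room-temperature substrate step; fluorescence excited at 405 nm, collected at 460 nm and 530 nm.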

[18] = biological target: Thyrotropin-releasing hormone receptor (Homo sapiens) (UniProt P34981); test: qHTS assay to identify small molecule antagonists of the thyrotropin-releasing hormone receptor (TRHR) signaling pathway (AID 1346877; active = well fitted inhibition curve with a large enough effect in the repeat runs, not every such curve was filed as active; also: series mostly up to about 51 µM)
Summary of the method: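 Intracellular calcium fluorescence, read kinetically every second over 3 min, reports TRH-evoked signalling in HEK293 cells carrying TRHR. Test compounds were added 5 min ahead of a 1 nM TRH challenge.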

[19] = qHTS assay to identify small molecule agonists of the androgen receptor (AR) signaling pathway in the presence of an antagonist - cell viability counter screen (AID 1259379);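 also: MDA-kb2 human breast cancer cells carrying an MMTV luciferase reporter; series mostly up to about 92 µM; nearly all actives have a fitted effect of over 25% in size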
Summary of the method: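 Cells: MDA-kb2 (MMTV-luc, AR and GR elements), 3,000/well, 5 hr settle. Added: nilutamide 3.0uM final, then compounds (15 conc.). Incubation: 16 hr, 37C, no CO2. Read-out: CellTiter-Fluor, 1 hr, fluorescence.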

[20] = biological target: Androgen receptor (Homo sapiens) (UniProt P10275); test: qHTS assay to identify small molecule agonists of the androgen receptor (AR) signaling pathway in the presence of an antagonist (AID 1259381; calls by dose curve; also: nearly all actives have a fitted effect of over 15% in size)
Summary of the method: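 MDA-kb2 cells, 3,000/well, rested 5hr at 37C/0% CO2 → nilutamide 3.0uM final or buffer → compounds, 15 conc. → 16hr at 37C → ONE-Glo, 30min RT → luminescence.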
% is scaled to controls: 0 for no effect and ±100 for the full control effect.

Chain of Estrogen receptor beta (Homo sapiens) (Q92731 whole entry, looked up): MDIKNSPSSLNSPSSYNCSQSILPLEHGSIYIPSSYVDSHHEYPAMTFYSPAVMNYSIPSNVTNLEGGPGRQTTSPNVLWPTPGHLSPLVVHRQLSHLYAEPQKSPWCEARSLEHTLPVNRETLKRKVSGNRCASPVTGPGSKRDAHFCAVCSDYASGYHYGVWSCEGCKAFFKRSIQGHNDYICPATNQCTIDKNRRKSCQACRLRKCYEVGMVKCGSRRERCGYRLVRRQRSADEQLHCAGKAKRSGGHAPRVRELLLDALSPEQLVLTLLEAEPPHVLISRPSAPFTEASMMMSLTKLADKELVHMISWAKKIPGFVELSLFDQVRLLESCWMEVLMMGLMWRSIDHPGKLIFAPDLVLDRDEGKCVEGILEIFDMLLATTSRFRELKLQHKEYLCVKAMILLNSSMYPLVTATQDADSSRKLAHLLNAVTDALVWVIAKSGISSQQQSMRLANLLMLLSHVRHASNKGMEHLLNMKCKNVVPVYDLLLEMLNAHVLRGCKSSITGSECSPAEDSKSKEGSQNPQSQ
Chain of Thyrotropin receptor (Homo sapiens) (P16473 whole entry, looked up): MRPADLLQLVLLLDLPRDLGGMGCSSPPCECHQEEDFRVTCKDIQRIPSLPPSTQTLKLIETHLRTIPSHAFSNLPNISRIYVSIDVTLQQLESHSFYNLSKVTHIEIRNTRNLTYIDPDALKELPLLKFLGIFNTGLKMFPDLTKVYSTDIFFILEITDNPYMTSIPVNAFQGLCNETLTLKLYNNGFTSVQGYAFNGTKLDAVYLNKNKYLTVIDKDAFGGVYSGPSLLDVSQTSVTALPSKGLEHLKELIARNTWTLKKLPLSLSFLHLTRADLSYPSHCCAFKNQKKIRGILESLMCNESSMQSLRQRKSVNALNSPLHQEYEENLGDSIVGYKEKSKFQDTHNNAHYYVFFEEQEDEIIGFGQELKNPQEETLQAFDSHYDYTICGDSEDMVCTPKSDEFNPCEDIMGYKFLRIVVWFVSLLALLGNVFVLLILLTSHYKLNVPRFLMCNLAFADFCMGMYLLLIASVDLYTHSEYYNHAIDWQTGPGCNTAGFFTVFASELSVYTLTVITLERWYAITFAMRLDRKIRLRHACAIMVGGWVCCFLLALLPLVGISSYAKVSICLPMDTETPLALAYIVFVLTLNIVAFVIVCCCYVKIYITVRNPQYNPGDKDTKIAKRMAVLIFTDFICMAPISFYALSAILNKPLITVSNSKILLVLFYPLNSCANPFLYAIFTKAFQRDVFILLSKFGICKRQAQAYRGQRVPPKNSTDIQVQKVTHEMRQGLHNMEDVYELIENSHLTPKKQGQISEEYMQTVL
Chain of Thyrotropin-releasing hormone receptor (Homo sapiens) (P34981 whole entry, looked up): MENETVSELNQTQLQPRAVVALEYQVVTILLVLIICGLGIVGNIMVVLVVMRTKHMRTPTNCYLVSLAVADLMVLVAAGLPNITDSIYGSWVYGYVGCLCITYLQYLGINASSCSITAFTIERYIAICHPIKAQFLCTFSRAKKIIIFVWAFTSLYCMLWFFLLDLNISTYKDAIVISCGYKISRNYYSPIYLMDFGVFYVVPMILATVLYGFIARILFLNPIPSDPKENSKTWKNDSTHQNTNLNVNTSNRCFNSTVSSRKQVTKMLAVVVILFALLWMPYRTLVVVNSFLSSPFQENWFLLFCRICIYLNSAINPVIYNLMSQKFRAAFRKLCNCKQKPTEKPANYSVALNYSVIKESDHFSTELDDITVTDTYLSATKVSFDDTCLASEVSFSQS
Chain of Progesterone receptor (Homo sapiens) (P06401 whole entry, looked up): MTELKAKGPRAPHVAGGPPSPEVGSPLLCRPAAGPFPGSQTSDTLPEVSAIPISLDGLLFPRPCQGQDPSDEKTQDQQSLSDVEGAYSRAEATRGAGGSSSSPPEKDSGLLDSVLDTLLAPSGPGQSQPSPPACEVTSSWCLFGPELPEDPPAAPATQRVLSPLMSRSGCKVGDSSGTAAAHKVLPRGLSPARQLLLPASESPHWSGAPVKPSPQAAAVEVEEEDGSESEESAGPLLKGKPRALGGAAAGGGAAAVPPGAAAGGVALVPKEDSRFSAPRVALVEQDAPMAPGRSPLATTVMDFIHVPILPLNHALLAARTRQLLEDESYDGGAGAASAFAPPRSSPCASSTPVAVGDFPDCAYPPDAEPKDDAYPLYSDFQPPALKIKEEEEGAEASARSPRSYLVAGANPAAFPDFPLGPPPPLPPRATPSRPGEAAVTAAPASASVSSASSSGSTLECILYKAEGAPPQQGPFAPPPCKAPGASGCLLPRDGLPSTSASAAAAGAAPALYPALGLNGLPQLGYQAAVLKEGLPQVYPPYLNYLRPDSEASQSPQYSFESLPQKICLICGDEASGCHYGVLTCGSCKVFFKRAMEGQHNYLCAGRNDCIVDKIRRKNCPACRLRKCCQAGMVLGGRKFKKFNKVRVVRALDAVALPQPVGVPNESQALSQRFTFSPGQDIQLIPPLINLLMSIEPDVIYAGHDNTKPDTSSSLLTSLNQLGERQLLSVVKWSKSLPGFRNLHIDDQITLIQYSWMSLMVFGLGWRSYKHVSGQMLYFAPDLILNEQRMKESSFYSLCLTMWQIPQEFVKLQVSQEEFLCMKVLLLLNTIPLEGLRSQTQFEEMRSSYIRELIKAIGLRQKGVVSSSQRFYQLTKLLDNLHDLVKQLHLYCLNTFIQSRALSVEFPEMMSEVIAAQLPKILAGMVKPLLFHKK
Chain of Estrogen receptor (Homo sapiens) (P03372 whole entry, looked up): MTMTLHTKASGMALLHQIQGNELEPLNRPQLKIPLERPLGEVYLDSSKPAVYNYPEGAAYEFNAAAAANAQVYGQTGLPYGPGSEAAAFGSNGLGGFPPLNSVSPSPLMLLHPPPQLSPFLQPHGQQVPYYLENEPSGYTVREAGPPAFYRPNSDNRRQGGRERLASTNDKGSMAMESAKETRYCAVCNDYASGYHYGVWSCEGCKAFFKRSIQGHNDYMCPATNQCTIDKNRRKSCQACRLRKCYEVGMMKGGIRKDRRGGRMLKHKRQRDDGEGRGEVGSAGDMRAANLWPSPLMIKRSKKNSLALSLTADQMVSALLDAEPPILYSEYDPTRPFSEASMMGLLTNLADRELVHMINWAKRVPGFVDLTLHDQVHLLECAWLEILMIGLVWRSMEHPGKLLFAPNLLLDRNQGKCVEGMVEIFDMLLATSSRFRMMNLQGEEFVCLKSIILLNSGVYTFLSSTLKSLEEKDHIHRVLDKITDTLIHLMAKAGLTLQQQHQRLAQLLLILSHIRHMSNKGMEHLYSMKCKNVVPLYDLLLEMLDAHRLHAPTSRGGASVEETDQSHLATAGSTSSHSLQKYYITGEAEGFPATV
Chain of Androgen receptor (Homo sapiens) (P10275 whole entry, looked up): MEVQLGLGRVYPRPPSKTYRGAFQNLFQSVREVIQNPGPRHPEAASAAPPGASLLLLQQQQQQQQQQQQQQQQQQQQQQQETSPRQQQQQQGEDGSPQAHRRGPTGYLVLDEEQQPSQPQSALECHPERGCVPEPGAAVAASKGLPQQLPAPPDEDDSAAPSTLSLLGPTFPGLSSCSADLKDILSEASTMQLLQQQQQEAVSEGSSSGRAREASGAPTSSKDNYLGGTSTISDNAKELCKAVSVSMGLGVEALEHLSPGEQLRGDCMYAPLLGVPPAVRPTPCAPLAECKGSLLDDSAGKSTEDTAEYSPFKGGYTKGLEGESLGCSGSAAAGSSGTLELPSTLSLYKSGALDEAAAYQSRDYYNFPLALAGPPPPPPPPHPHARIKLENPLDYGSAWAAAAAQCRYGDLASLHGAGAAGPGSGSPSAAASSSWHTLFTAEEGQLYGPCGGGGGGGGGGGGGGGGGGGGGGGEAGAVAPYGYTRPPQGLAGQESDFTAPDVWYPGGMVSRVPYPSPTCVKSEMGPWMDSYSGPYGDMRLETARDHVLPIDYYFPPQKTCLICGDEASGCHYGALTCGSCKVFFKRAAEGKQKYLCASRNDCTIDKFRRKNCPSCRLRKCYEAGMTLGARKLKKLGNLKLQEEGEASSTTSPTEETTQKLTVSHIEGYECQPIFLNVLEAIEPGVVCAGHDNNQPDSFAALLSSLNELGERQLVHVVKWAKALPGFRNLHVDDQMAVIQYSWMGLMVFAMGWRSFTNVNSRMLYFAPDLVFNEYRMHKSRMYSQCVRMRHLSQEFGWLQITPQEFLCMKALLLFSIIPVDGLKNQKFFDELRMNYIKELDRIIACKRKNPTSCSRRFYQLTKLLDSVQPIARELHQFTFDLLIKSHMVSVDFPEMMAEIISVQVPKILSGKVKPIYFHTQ

O=C1CCCc2ccccc21
inactive: Potency [1] | Potency [2] | outcome [3] | Potency [4] | Potency [5] | outcome [6] | Potency [7] | outcome [8] | Potency [9] | Potency [10] | Potency [11] | Potency [12] | Potency [13] | Potency [14] | outcome [15] | outcome [16] | outcome [17]

O=C(O)CN(CCN(CC(=O)O)CC(=O)O)CCN(CC(=O)O)CC(=O)O
inactive: activity change [1] 0.166% [at 18.9 µM, active compounds read high] | activity change, negative = inhibition [2] -28.7% [at 19 µM] | activation [3] -4.18% [at 19 µM] | activity change, negative = cytotoxicity [10] -0.23% [at 19 µM] | activation [11] 9.07% [at 19 µM] | activity change, negative = inhibition [12] -12.7% [at 18.9 µM] | activity change, negative = cytotoxicity [14] -4.49% [at 19 µM] | viability change, negative = cytotoxic [15] 3.31% [at 15.8 µM] | activity change, negative = cytotoxicity [16] 9.66% [at 15.8 µM] | activation [17] 3.97% [at 15.8 µM] | activity, negative = inhibition [18] 0.832% [at 10.5 µM]
active: Potency [4] 5.8 µM

CC(C)NC[C@@H](O)COc1cccc2ccccc12
inactive: Potency [1] | Potency [2] | outcome [3] | Potency [19] | Potency [10] | Potency [11] | Potency [12] | outcome [15] | outcome [16] | outcome [17]

CCCCCCCOC(=O)CCC
inactive: Potency [1] | Potency [2] | Potency [4] | Potency [5] | outcome [6] | Potency [7] | outcome [8] | Potency [9] | Potency [10] | Potency [11] | Potency [13] | Potency [14] | outcome [16] | outcome [17]

CCCCN1C[C@H](O)[C@@H](O)[C@H](O)[C@H]1CO
inactive: Potency [1] | Potency [2] | Potency [19] | Potency [5] | outcome [6] | Potency [7] | outcome [8] | Potency [9] | Potency [10] | Potency [11] | Potency [12] | Potency [13] | Potency [14] | outcome [15] | outcome [16] | outcome [17] | outcome [18]

CC(=O)N[C@@H](CC(C)C)C(=O)O
inactive: Potency [1] | Potency [2] | Potency [19] | Potency [5] | outcome [6] | Potency [7] | Potency [10] | Potency [11] | Potency [12] | Potency [13] | Potency [14] | outcome [15] | outcome [16] | outcome [17]

OCCN(CCO)c1ccccc1
inactive: Potency [1] | Potency [2] | Potency [4] | Potency [19] | Potency [5] | Potency [20] | outcome [6] | Potency [7] | Potency [10] | Potency [11] | Potency [12] | Potency [13] | Potency [14] | outcome [15] | outcome [16] | outcome [17] | outcome [18]

Reference: PubChem BioAssay (Tox21)
